In the library only some 19% were active in any assay of this set; here they are far more common.
Chronic BCR inh – qHTS Assay to Find Inhibitors of Chronic Active B-Cell Receptor Signaling; ABC-DLBCL IkBa-CBG/CBR reporter, luminescence ratio, 4 h; hit rate 0.05% among 340,000; Potency, µM (highest dose often 46.1 µM), usual class: inhibitors; active = well fitted inhibition curve with a large enough effect in the signal ratio, with a control signal flat, not every such curve was filed as active; inconclusive = small, poorly fitted or top-dose-only effect, or effect the other way, or a change in a side signal; the % refers to the signal ratio
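Concentration-response series (up to 46 uM) were applied to TMD8 dual-reporter cells for 4 h at 37C with doxycycline. Green/red ratio, after filter-overlap correction, defined %Activity; red signal alone was normalised to basal cells and zero luminescence.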
IL-1B inflam inh – qHTS for Inhibitors of Inflammasome Signaling: IL-1-beta AlphaLISA Primary Screen. THP-1 LPS/ATP IL-1B secretion, AlphaLISA, 16 h; active compounds read low. activity change, % at 57.5 µM. hit rate 4.7% among 360,000. AID 743279, 2014; in the data active = activity change below about -50%; inconclusive = mostly about -30% to -49%
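Secreted IL-1B measured by AlphaLISA bead assay after 16 h compound exposure of THP-1 cells; compounds (final up to 57.5 uM) added 1 h before LPS (250 ng/mL) and ATP (1.25 mM) stimulation; lower signal means less secretion.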
MCF10A rereplic – A quantitative high throughput screen for small molecules that induce DNA re-replication in MCF 10a normal breast cells; MCF 10A DNA re-replication, Hoechst nuclear intensity, 48 h; Potency, µM (doses to about 46.1 µM), usual class: activators; hit rate 2.9% among 350,000; note: nearly all actives have a fitted effect of over 50% in size
SW480 rerep – A quantitative high throughput screen for small molecules that induce DNA re-replication in SW480 colon adenocarcinoma cells | SW480 DNA re-replication, Hoechst DNA content imaging, 48 h | Potency, µM (highest dose often 46.1 µM), usual class: activators | hit rate 1.8% among 340,000; note: nearly all actives have a fitted effect of over 55% in size
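Readout is total intensity of Hoechst-stained nuclei, excited at 405 nm and collected at 500-530 nm. Compound treatment lasted 48 hr at 37 C in 5% CO2 before staining.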
DT40 TDP1 no CPT – qHTS for Inhibitors of human tyrosyl-DNA phosphodiesterase 1 (TDP1): qHTS in cells in absence of CPT; DT40 Tdp1-/- hTDP1 cells, no CPT, ATP luminescence, 48 h; Potency, µM (doses to about 46.2 µM), actives largely listed as inhibitors; hit rate 15% among 420,000; note: nearly all actives have a fitted effect of over 55% in size
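Luminescent ATP content (CellTiter-Glo) served as the growth readout. Knockout chicken DT40 cells expressing human TDP1 were exposed to compounds without camptothecin for a minimum 48 hr at 37 °C.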
DT40 TDP1 CPT – qHTS for Inhibitors of human tyrosyl-DNA phosphodiesterase 1 (TDP1): qHTS in cells in presence of CPT | chicken DT40 Tdp1-/-;hTDP1 cells + 20 nM CPT, ATP luminescence, 48 h | AID 686979, 2013 | hit rate 12% among 420,000 | Potency, µM (series often up to 46.2 µM), hits mostly inhibitors; note: nearly all actives have a fitted effect of over 55% in size
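Chicken DT40 Tdp1-/- cells stably complemented with human TDP1 were seeded at 400 cells/well in medium containing 20 nM camptothecin, exposed to pin-transferred compounds, and grown at 37 °C for at least 48 hr. Viability was read as ATP luminescence.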
Numbers stand for hits; [ ] = dose if it differs, or a comment. Unless noted, calls come from the whole dose curve; as a rule, active = well fitted curve in the direction sought with a large enough effect; inconclusive = small, poorly fitted or top-dose-only effect, or another doubt; inactive = no such curve, though single readings can be large; an effect the other way counts as inactive or inconclusive.

`CC(C)(C)c1ccc(S(=O)(=O)N2CCN(C(=O)C3=COCCO3)CC2)cc1` gave Chronic BCR inh inactive, IL-1B inflam inh inactive, MCF10A rereplic inactive, SW480 rerep inactive, DT40 TDP1 no CPT inconclusive and DT40 TDP1 CPT 29µM.
Screening OCC1=C[C@@H](O)[C@@H]2C=CO[C@@H](O[C@@H]3O[C@H](CO)[C@@H](O)[C@H](O)[C@H]3O)[C@H]12 returned Chronic BCR inh inactive, IL-1B inflam inh inactive, MCF10A rereplic inactive, SW480 rerep inconclusive, DT40 TDP1 no CPT inactive and DT40 TDP1 CPT inactive.
For CCn1cc(C(=O)NCCc2ccc(C)cc2)c(=O)c2cc(S(=O)(=O)N3CCCCC3)ccc21 the results were DT40 TDP1 no CPT inactive and DT40 TDP1 CPT inactive.
For Cc1ccc(OCC(=O)Nc2ccc(-c3nc4ccc(C)cc4o3)cc2)cc1 the results were DT40 TDP1 no CPT 18µM and DT40 TDP1 CPT 16µM.
`C=CCNc1ncnc2c1ncn2[C@H]1CN(C2CCCC2)C[C@@H](CO)O1` gave IL-1B inflam inh inactive, DT40 TDP1 no CPT inactive and DT40 TDP1 CPT inactive.
COc1ccccc1NS(=O)(=O)c1cccc(C(=O)NCC(c2ccco2)N2CCCCC2)c1 (stereo unspecified) was read as Chronic BCR inh inactive, IL-1B inflam inh inactive, MCF10A rereplic inactive, SW480 rerep inactive, DT40 TDP1 no CPT inconclusive and DT40 TDP1 CPT inconclusive.
`CCOC(=O)/C(=C/C=C/c1ccccc1)NC(=O)c1ccccc1` gave Chronic BCR inh inactive, IL-1B inflam inh inactive, MCF10A rereplic inactive, SW480 rerep inactive, DT40 TDP1 no CPT inactive and DT40 TDP1 CPT inactive.
`CCc1nc2c(OCC3COc4ccccc4O3)cccn2c1N(C)C(=O)c1ccccc1F` (stereo unspecified) gave IL-1B inflam inh inactive, DT40 TDP1 no CPT 21µM and DT40 TDP1 CPT 21µM.
`Cc1nc(-c2ccccn2)nc(N(C)c2ccccc2)c1Cl` gave Chronic BCR inh inactive, IL-1B inflam inh inactive, MCF10A rereplic inactive, SW480 rerep inactive, DT40 TDP1 no CPT 2.6µM and DT40 TDP1 CPT 2.6µM.
O=C(CSc1n[nH]c(-c2ccncc2)n1)Nc1ccccc1 was read as Chronic BCR inh inactive, IL-1B inflam inh inactive, MCF10A rereplic inactive, SW480 rerep inactive, DT40 TDP1 no CPT inactive and DT40 TDP1 CPT inactive.
`COc1ccccc1N(Cc1ccccc1)S(=O)(=O)c1cccc(C(=O)Nc2ccccn2)c1` gave Chronic BCR inh inactive, IL-1B inflam inh inconclusive, MCF10A rereplic inactive, SW480 rerep inconclusive, DT40 TDP1 no CPT inconclusive and DT40 TDP1 CPT inconclusive.
`CCOC(=O)N1CCN(C(=O)CSCc2ccc(C)cc2)CC1` gave Chronic BCR inh inactive, IL-1B inflam inh inactive, MCF10A rereplic inactive, SW480 rerep 0.18µM, DT40 TDP1 no CPT inactive and DT40 TDP1 CPT inactive.
Screening CCc1ccc(NC2=CC(=O)CC(C)(C)C2)cc1 returned Chronic BCR inh inactive, IL-1B inflam inh -56, MCF10A rereplic inactive, SW480 rerep inactive, DT40 TDP1 no CPT inactive and DT40 TDP1 CPT inactive.
For Cc1ccccc1OCC(=O)N/N=C/c1ccc([N+](=O)[O-])o1 the results were Chronic BCR inh inconclusive, IL-1B inflam inh inactive, MCF10A rereplic 23µM, SW480 rerep 1.2µM, DT40 TDP1 no CPT 8.2µM and DT40 TDP1 CPT 10µM.
Screening NC(Cc1ccc(C(F)(F)F)cc1)c1csc(Nc2cc(Oc3ccccc3)ncn2)n1 (stereo unspecified) returned IL-1B inflam inh -89, DT40 TDP1 no CPT inconclusive and DT40 TDP1 CPT inconclusive.
C=CCn1c(C)cc(C(=O)COC(=O)c2cncc(Br)c2)c1C was read as Chronic BCR inh inactive, IL-1B inflam inh inactive, MCF10A rereplic inactive, SW480 rerep inactive, DT40 TDP1 no CPT inconclusive and DT40 TDP1 CPT 18.4µM.
For O=C(Nc1cccc2c1CCCC2)c1cc([N+](=O)[O-])ccc1Cl the results were Chronic BCR inh inactive, IL-1B inflam inh inconclusive, MCF10A rereplic inconclusive, SW480 rerep inactive[9.22 µM], DT40 TDP1 no CPT 25.9µM and DT40 TDP1 CPT inconclusive.
`CCOc1ccc(CCNC(=O)CCn2cccc2)cc1OCC` gave Chronic BCR inh inactive, IL-1B inflam inh inactive, MCF10A rereplic inactive, SW480 rerep inactive, DT40 TDP1 no CPT inactive and DT40 TDP1 CPT inactive.
For COc1cccc(CN2CC(C(=O)N3CCCO3)CCC2=O)c1 (stereo unspecified) the results were Chronic BCR inh inactive, IL-1B inflam inh inactive, MCF10A rereplic inactive, SW480 rerep inactive, DT40 TDP1 no CPT inactive and DT40 TDP1 CPT inactive.
Cc1ccc2nc(-c3ccc(Br)cc3)cc(C(=O)NCC3CCCO3)c2c1 (stereo unspecified) was read as IL-1B inflam inh inactive, DT40 TDP1 no CPT 15µM and DT40 TDP1 CPT 15µM.
`COc1ccc(C(=O)Nc2ccc3oc(-c4cccnc4)nc3c2)cc1OC` gave Chronic BCR inh inactive, IL-1B inflam inh inconclusive, MCF10A rereplic inactive, SW480 rerep inactive, DT40 TDP1 no CPT inconclusive and DT40 TDP1 CPT 7.3µM.
`O=C(COc1ccccc1)Nc1nnc2n1CCS2` gave DT40 TDP1 no CPT inactive and DT40 TDP1 CPT inactive.
`Cc1cc(C)c2sc(N(Cc3cccnc3)C(=O)CCOc3ccccc3)nc2c1` gave Chronic BCR inh inactive, DT40 TDP1 no CPT inconclusive and DT40 TDP1 CPT 18.4µM.
`Cc1ccc(SC[C@H](Cc2ccccc2)N2CC[C@@H](C)CCC2=O)cc1` gave Chronic BCR inh inactive, IL-1B inflam inh inactive, MCF10A rereplic inconclusive, SW480 rerep inactive, DT40 TDP1 no CPT 13µM and DT40 TDP1 CPT 11µM.
For O=C(c1ccc(F)cc1)N1CCCC(C(=O)N2CCN(c3ccccc3)CC2)C1 (stereo unspecified) the results were Chronic BCR inh inactive, IL-1B inflam inh inactive, MCF10A rereplic inactive, SW480 rerep inactive, DT40 TDP1 no CPT inconclusive and DT40 TDP1 CPT inactive.
`CC(C)CN(CCNC(=O)c1cc(=O)[nH]c2ccc(S(=O)(=O)N3CCCCCC3)cc12)CC(C)C` gave Chronic BCR inh inactive, DT40 TDP1 no CPT inactive and DT40 TDP1 CPT inactive.
Screening CC1CC(C)CN(CCOCCSc2ccc(Cl)cc2)C1 (stereo unspecified) returned Chronic BCR inh inconclusive, IL-1B inflam inh inconclusive, MCF10A rereplic 16µM, SW480 rerep inconclusive, DT40 TDP1 no CPT 16µM and DT40 TDP1 CPT 21µM.
Screening CC(C)(C)OC(=O)N1CCC[C@H]1C(=O)N/N=C/c1cccc2nccnc12 returned Chronic BCR inh inactive, IL-1B inflam inh inactive, MCF10A rereplic inactive, SW480 rerep inactive, DT40 TDP1 no CPT inconclusive and DT40 TDP1 CPT inactive.
Screening CC(C)c1c(C(=O)NCc2ccncc2)cnn1-c1nccc(-c2cccs2)n1 returned DT40 TDP1 no CPT inactive and DT40 TDP1 CPT inactive[9.04 µM].
